Assay outcomes from PubChem.
HCV inh – HCV inhibition; Huh7.5.1 HCVcc-Cre infection, luciferase reporter, 44 h; Potency, µM (titrated, usually from 41.8 µM), most hits filed as inhibitors; 3.4% of 340,000 active
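Luciferase read-out (15 sec integration) after a 15 min room-temperature substrate step quantifies HCVcc-Cre infection. Cells, 1,000 per well, had compound added 4 h post-plating, then virus at ~0.5 moi, and were cultured 44 h.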
Sm TGR inh – blocks Schistosoma mansoni thioredoxin glutathione reductase | Q962Y6 | purified TGR, DTNB reduction, TNB absorbance 405 nm | Potency, µM (highest dose often 114 µM), actives largely listed as inhibitors | 3% of 360,000 active; further: nearly all actives have a fitted effect of over 60% in size
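Kinetic colorimetric format: TGR-catalysed, NADPH-driven DTNB reduction monitored via TNB absorbance. Enzyme dispensed at 20 nM; compound exposure 15 min at room temperature before reaction start.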
SARS PLP yeast – SARS-CoV PLP inhibition in yeast. S. cerevisiae expressing SARS-CoV PLpro, growth rescue. Potency, µM (series often up to 32.9 µM), actives largely listed as activators. 0.19% of 330,000 active; calls by dose curve; further: nearly all actives have a fitted effect of over 55% in size
HCMV inh – human cytomegalovirus inhibition; HFF cells, HCMV-luciferase reporter, 72 h; hits give low values; activity change, negative = inhibition, % at 57.5 µM; 4.5% of 410,000 active; AID 1259415; in the data active means activity change below about -60%; inconclusive means no clear call, values can overlap the other calls; inactive means above about -39%
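Steps: HFFs plated, 16 h 37C; compounds added; HCMV-luciferase added to MOI 1 PFU/cell; 72 h 37C; OneGlo reagent, 5 min room temperature; luminescence read, normalized to controls.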
Pf growth 96h – P. falciparum growth inhibition at 96 hours; P. falciparum luciferase reporter growth, 96 h; Potency, µM (top dose mostly 28.7 µM), actives largely listed as inhibitors; 6.9% of 320,000 active; AID 504834
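Two-generation exposure (96 h) targets delayed-death phenotype. Reporter parasites carrying integrated firefly luciferase, in red cells at 2% hematocrit and 0.05% parasitemia final, kept at 37 C, 5% CO2; luminescence loss indicates inhibition.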
Pf growth 48h – inhibits P. falciparum growth in the first generation, 48 h; P. falciparum luciferase growth in erythrocytes, 48 h; Potency, µM (doses to about 28.7 µM), usual class: inhibitors; 5.9% of 310,000 active; AID 504832
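Parasite viability was followed by luminescence of a genomically integrated firefly luciferase. Cultures held 0.1% parasitemia at 2% hematocrit (final), incubated under 5% CO2 at 37 C.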
A number is an active result; [ ] = another dose, or the depositor's remark. Hits are enriched below; roughly 15% of the tested compounds scored in any of these assays. Unless noted, the call rests on the fitted dose curve; in most records, active means well fitted curve in the direction sought with a large enough effect; inconclusive means small, poorly fitted or top-dose-only effect, or another doubt; inactive means no such curve, though single readings can be large; an effect the other way counts as inactive or inconclusive.

How did COC(=O)C1=C(C)N(CC2CC2)C(=NCc2cccc(C(F)(F)F)c2)N[C@H]1c1ccccc1 do in these assays?
HCV inh: inconclusive; Sm TGR inh: inactive; SARS PLP yeast: inconclusive; Pf growth 96h: inactive; Pf growth 48h: inactive

Results for Cc1occc1C(=O)N1CCCC(Nc2ccc(C(C)C)cc2)C1 (centres undefined) ?
HCV inh: inactive; Sm TGR inh: inactive; SARS PLP yeast: inconclusive; HCMV inh: -65; Pf growth 96h: inactive; Pf growth 48h: inconclusive

How did CCCCN(C(=O)c1ccc([N+](=O)[O-])s1)c1c(N)n(CCCC)c(=O)[nH]c1=O do in these assays?
HCV inh: inactive; Sm TGR inh: inactive; SARS PLP yeast: inactive; HCMV inh: inactive; Pf growth 96h: inconclusive; Pf growth 48h: 10.4µM

Results for O=C(NCc1ccco1)/C(=C/c1cccc(C(F)(F)F)c1)c1nc2ccccc2[nH]1 ?
HCV inh: 16µM; Sm TGR inh: inactive; SARS PLP yeast: inactive; HCMV inh: -100; Pf growth 96h: inconclusive; Pf growth 48h: inconclusive

Results for NC(=O)c1nnsc1-c1ccco1 ?
HCV inh: inactive; HCMV inh: inactive

What do the screens show for `COc1ccc(CCNC(=O)CSc2ccccc2)cc1OC`?
HCV inh: inactive; Sm TGR inh: inactive; SARS PLP yeast: inactive; HCMV inh: inactive; Pf growth 96h: inactive; Pf growth 48h: inactive

How did CCC(C(=O)NC1CCCCC1)n1c(SCc2ccccc2F)nc2ccncc21 (centres undefined) do in these assays?
HCV inh: inactive; Sm TGR inh: inactive; SARS PLP yeast: inactive; HCMV inh: inactive; Pf growth 96h: 8.3µM; Pf growth 48h: inactive

Results for Cc1nc2c3ccccc3nc(NNC(=O)CCC(=O)NCCN3CCN(c4ccccc4)CC3)n2n1 ?
HCV inh: inactive; Sm TGR inh: inactive; SARS PLP yeast: inactive; HCMV inh: inactive; Pf growth 96h: inconclusive; Pf growth 48h: inactive

How did CC(Sc1nnc(COc2ccc(Cl)cc2)n1Cc1ccco1)C(=O)N1CCNC1=O (centres undefined) do in these assays?
HCV inh: inactive; Sm TGR inh: inactive; SARS PLP yeast: inactive; HCMV inh: inconclusive; Pf growth 96h: 8.28µM; Pf growth 48h: inconclusive

What do the screens show for `COCCCn1c(O)c(/C=C2\N=C(C#N)C(=Nc3ccc(C)cc3)O2)sc1=S`?
HCV inh: inconclusive; Sm TGR inh: inactive; SARS PLP yeast: inactive; HCMV inh: inconclusive; Pf growth 96h: inactive; Pf growth 48h: inconclusive

Results for Cc1ccc(N(CC(=O)NC(C)(C)C)C(=O)CNC(=O)c2cccs2)c(C)c1 ?
HCV inh: inactive; SARS PLP yeast: inactive; HCMV inh: inactive; Pf growth 96h: inactive; Pf growth 48h: 8.3µM

What do the screens show for `COCCN=C1N[C@@H](c2cccc(C(F)(F)F)c2)C(C(=O)OC)=C(C)N1Cc1ccccc1`?
HCV inh: inactive; Sm TGR inh: inactive; SARS PLP yeast: inactive; HCMV inh: inactive; Pf growth 96h: 4.7µM; Pf growth 48h: inconclusive

What do the screens show for `O=C(Nc1ccccc1-c1nc2ccccc2[nH]1)c1ccc(S(=O)(=O)N2CCCCC2)cc1`?
HCV inh: inactive; Sm TGR inh: inactive; SARS PLP yeast: inactive; HCMV inh: inactive; Pf growth 96h: 2.9µM; Pf growth 48h: inconclusive

Results for Cc1cc(C)c2c(c1)C1C=CCC1C(c1ccc(S(=O)(=O)N3CCOCC3)cc1)N2 (centres undefined) ?
HCV inh: inactive; Sm TGR inh: 1.58µM; SARS PLP yeast: inactive; HCMV inh: inactive; Pf growth 96h: inconclusive; Pf growth 48h: inconclusive

How did Cc1ccc2c(c1)c(/C=C/c1cc[n+](C)cc1)c(C)n2C do in these assays?
HCV inh: 10µM; Sm TGR inh: inactive; SARS PLP yeast: inactive; HCMV inh: -98; Pf growth 96h: 0.47µM; Pf growth 48h: 0.93µM

What do the screens show for `COC(=O)C(C(=O)OC)[C@@H]1C=C[C@H](C[N+](=O)[O-])N(C(C)=O)C1`?
HCV inh: inconclusive; HCMV inh: inactive

What do the screens show for `CC(=O)Nc1ccc(OS(=O)(=O)c2c(C)cc(C)cc2C)cc1`?
HCV inh: inactive; Sm TGR inh: inactive; SARS PLP yeast: inactive; HCMV inh: inconclusive; Pf growth 96h: inactive; Pf growth 48h: inactive

How did CCC(C)[C@H](NS(=O)(=O)c1ccc(C)cc1)C(=O)N1CCC(C(=O)N[C@@H](Cc2ccccc2)C(=O)O)CC1 (some centres undefined) do in these assays?
HCV inh: inactive; Sm TGR inh: inactive; SARS PLP yeast: inactive; HCMV inh: inactive; Pf growth 96h: inactive; Pf growth 48h: inactive

What do the screens show for `Cc1ccc(C(=O)c2oc3ccccc3c2NC(=O)c2cc(-c3ccccc3O)n[nH]2)cc1`?
HCV inh: inactive; Sm TGR inh: inactive; SARS PLP yeast: inactive; HCMV inh: -63; Pf growth 96h: 0.59µM; Pf growth 48h: 1.5µM

How did CCN(CC)CCNC(=S)NC(=O)c1cn(-c2ccccc2)nc1-c1ccc(OC)cc1 do in these assays?
HCV inh: 22µM; Sm TGR inh: inactive; SARS PLP yeast: inactive; HCMV inh: inconclusive; Pf growth 96h: inactive; Pf growth 48h: inconclusive

What do the screens show for `O=C(Nc1cccc2ccccc12)c1cnsn1`?
HCV inh: inactive; Sm TGR inh: inactive; SARS PLP yeast: inactive; HCMV inh: -64; Pf growth 96h: inactive; Pf growth 48h: inactive

How did O=C(N/N=C/c1ccccn1)c1cccc(S(=O)(=O)Nc2ccccc2Cl)c1 do in these assays?
HCV inh: inactive; Sm TGR inh: inactive; SARS PLP yeast: inactive; HCMV inh: inactive; Pf growth 96h: inactive; Pf growth 48h: inconclusive

How did O=C(CC12CC3CC(CC(C3)C1)C2)Nc1nncs1 do in these assays?
HCV inh: inactive; Sm TGR inh: inactive; SARS PLP yeast: inactive; HCMV inh: inactive; Pf growth 96h: inactive; Pf growth 48h: inactive

What do the screens show for `COc1ccc(C(=O)CSc2nnc(-c3cnccn3)n2Cc2ccco2)cc1`?
HCV inh: inactive; Sm TGR inh: 35µM; SARS PLP yeast: inactive; HCMV inh: inactive

What do the screens show for `Cc1c(C(=O)OCC(C)C)[nH]c2c1C(=O)CC(c1ccco1)C2` (centres undefined)?
HCV inh: inconclusive; Sm TGR inh: inconclusive; SARS PLP yeast: inactive; HCMV inh: -76.7; Pf growth 96h: inactive; Pf growth 48h: 11.7µM

How did O=C(Cc1ccccc1)Nc1nc2ccccc2[nH]1 do in these assays?
HCV inh: inactive; Sm TGR inh: inconclusive; SARS PLP yeast: inactive; HCMV inh: inactive; Pf growth 48h: inactive

What do the screens show for `CSCCC(NC(=O)COc1ccccc1)C(=O)N(C)Cc1ccc(SC)cc1` (centres undefined)?
HCV inh: inconclusive; Sm TGR inh: inactive; SARS PLP yeast: inactive; HCMV inh: inactive; Pf growth 96h: inconclusive; Pf growth 48h: inconclusive

How did O=C1CCN(Cc2ccc(Cl)cc2Cl)C(=O)N1 do in these assays?
HCV inh: inactive; HCMV inh: inactive

What do the screens show for `Oc1ccc(-c2nccc(-c3ccc(F)cc3)n2)cc1`?
HCV inh: inactive; Sm TGR inh: inactive; SARS PLP yeast: inactive; HCMV inh: inactive; Pf growth 96h: inactive; Pf growth 48h: inactive
